Earlier results, collected in PubChem BioAssay AID977610.
Among all 3,600 compounds or so, about 3,600 (100%) were called active. No cut-off is given here; in the data, nearly all actives have Ki up to about 18000 µM. The set was probably picked from earlier hits. This is one part of the list.

Test: PubChem AID 977610
Conditions: PDB protein-ligand complexes, literature Ki

## CC1=C(C(=O)O)N[C@@H]([C@@H](C=O)NC(=O)Cc2cccs2)SC1
protein: Carboxylesterases, PDB entry 4ivk
  Ki: 140 µM (active)

## Cc1cc(C)nc(N)n1
protein: PDE10A2, PDB entry 4llx
  Ki: 1300 µM (active)

## CNc1nc2cc3nc[nH]c(=O)c3cc2[nH]1
protein: Queuine tRNA-ribosyltransferase, PDB entry 3GEV
  Ki: 2.9 µM (active)
protein: Queuine tRNA-ribosyltransferase, PDB entry 3V0Y
  Ki: 4.1 µM (active)

## CC(C)[C@@H]1NC(=O)[C@H](CCC(=O)O)NC(=O)[C@H](Cc2ccc(O)cc2)NC(=O)[C@H](CCCNC(N)N)NC(=O)[C@H](CO)NC(=O)[C@@H](NC(=O)[C@H](C)N)CSCc2cc3cc(c2)CSC[C@H](NC(=O)[C@H](CC(=O)O)NC1=O)C(=O)N[C@@H](CCCNC(N)N)C(=O)NCC(=O)N[C@@H](CCCNC(N)N)C(=O)N[C@H](CO)C(=O)N[C@@H](CO)C(=O)N[C@@H](C)C(=O)N[C@H](C(=O)NCC(N)=O)CSC3
protein: Urokinase-type plasminogen activator (C122A, N145Q mutation), PDB entry 4jk5
  Ki: 0.028 µM (active)

## CC[C@H]1NC(=O)[C@H](CCCNC(N)N)NC(=O)CNC(=O)[C@H](CCCNC(N)N)NC(=O)[C@@H]2CSCc3cc(cc(c3)CSC[C@@H](C(=O)NCC(N)=O)NC(=O)[C@H](C)NC(=O)[C@H](CO)NC1=O)CSC[C@H](NC(=O)[C@H](C)N)C(=O)N[C@@H](CO)C(=O)N[C@@H](CCCNC(N)N)C(=O)N[C@@H](Cc1ccc(O)cc1)C(=O)N[C@@H](CCC(=O)O)C(=O)N[C@@H](C(C)C)C(=O)N[C@@H](CC(=O)O)C(=O)N2
protein: Urokinase-type plasminogen activator (C299A, N322Q mutation), PDB entry 4jk6
  Ki: 0.064 µM (active)

## NC1=NC2=NC[C@@H](CNc3ccc(C(=O)N[C@@H](CCC(=O)O)C(=O)O)cc3)N(C=O)C2C(=O)N1 (stereo not given in full)
protein: Serine hydroxymethyltransferase, putative SHMT, PDB entry 4oyt
  Ki: 1550 µM (active)

## C[C@]12CC[C@@H](O)C[C@@H]1CC[C@@H]1[C@@H]2CC[C@]2(C)C=CC[C@@H]12
protein: Mus musculus constitutive androstane receptor, PDB entry 1xnx
  Ki: 0.416 µM (active)

## C[C@@H](NC(=O)CCCC[C@@H](N)C(=O)O)[C@H](O)C(F)(F)F
protein: D-ALANYL-D-ALANINE CARBOXYPEPTIDASE, PDB entry 3zcz
  Ki: 0.17 µM (active)

## Cc1cc(C)c(Nc2nc(Nc3ccc(C#N)cc3)nc(OCCCN3CCOCC3)n2)c(C)c1
protein: HIV-1 reverse transcriptase, p66 subunit RT52A, PDB entry 4o44
  Ki: 0.014 µM (active)

## CC(C)N1CCC(C(=O)Nc2c(OCCCO[C@@H]3O[C@H](CO)[C@@H](O)[C@H](O)[C@H]3O)cccc2OCc2cc(-c3ccc(Cl)s3)on2)CC1
protein: Alpha Thrombin, hfIIa, PDB entry 4n3l
  Ki: 0.1 µM (active)

## Nc1cc(Cl)nc(N)n1
protein: PDE10A2, PDB entry 4ms0
  Ki: 410 µM (active)

## CCCCCCCCOc1cccc(CSc2ccc(Br)cc2C(=O)O)c1
protein: Dehydrosqualene synthase, PDB entry 3tfv
  Ki: 0.08 µM (active)

## CC(C)Nc1cc(=O)n(-c2ccccc2)nc1-c1ncn[nH]1
protein: MEMBRANE PRIMARY AMINE OXIDASE, PDB entry 4btx
  Ki: 0.29 µM (active)

## c1ccc(-c2nc(N3CCOCC3)c3sccc3n2)cc1
protein: 3-OXOACYL-[ACYL-CARRIER-PROTEIN] REDUCTASE FABG, PDB entry 4bny
  Ki: 0.08 µM (active)

## O=C(O)C1=C[C@H]2OCC=C[C@@](O)(C1)[C@H]2O
protein: SHIKIMATE KINASE, PDB entry 4bqs
  Ki: 62 µM (active)

## O=C(O)CCc1cccc(C(=O)O)c1
protein: FKBO, PDB entry 4bps
  Ki: 1020 µM (active)

## CCC1(CC)C[C@@H](C(=O)NCc2ccc(C(N)N)cc2)n2c1c(Cl)nc(NC1CCC1)c2=O
protein: Factor VII heavy chain & Factor VII light chain, PDB entry 4isi
  Ki: 0.0073 µM (active)

## O=C(O)C(=O)Nc1sc2c(c1C(=O)O)CCSC2
protein: human protein-tyrosine phosphatases 1B, PTP-1B, PDB entry 1gfy
  Ki: 8.32 µM (active)

## C[C@H](NC(=O)NC1C2CC3CC(C2)CC1C3)C(=O)N1CC[C@H](c2ccccc2Cl)N1c1ccccc1F (stereo not given in full)
protein: rat neurolysin, PDB entry 4fxy
  Ki: 0.029 µM (active)

## Cc1nc2cc(OCc3ccc4ccccc4n3)ccc2s1
protein: PDE10A2, PDB entry 4mse
  Ki: 0.69 µM (active)

## c1cnc2cc(OCc3ccc4ccccc4n3)ccc2c1
protein: PDE10A2, PDB entry 4msc
  Ki: 1.1 µM (active)

## O=c1[nH]c(=O)n([C@H]2C[C@H](O)[C@@H](CO[P+](O)(O)O)O2)cc1F
protein: human Thymidylate synthase (TS) R163K, PDB entry 3h9k
  Ki: 0.014 µM (active)

## O=c1[nH]c(=O)n([C@@H]2O[C@H](CO[P+](O)(O)O)[C@@H](O)[C@H]2O)cc1F
protein: Mt orotidine 5'-monophosphate decarboxylase (OMPDC) D70G mutant, PDB entry 3g1v
  Ki: 645 µM (active)
